Bioassay records: PubChem BioAssay, The Scripps Research Institute Molecular Screening Center
This is a sample that favours compounds with a hit; in the whole collection about 4.1% have one here.
DAX1 inh-1 = inhibitors of human orphan nuclear receptor DAX1 (NR0B1). P51843. HEK293 Gal4-DAX1 luciferase reporter, luminescence. inhibition, % at 6.75 µM. 0.99% of 340,000 active. AID 504766;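 active = inhibition above the mean over all tested compounds plus 3 SD, cut at about 4.2% in these data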;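 also: inhibition shows as a rise in luminescence from relieved DAX1 repression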
Target sequence (P51843 207-470 limits assumed): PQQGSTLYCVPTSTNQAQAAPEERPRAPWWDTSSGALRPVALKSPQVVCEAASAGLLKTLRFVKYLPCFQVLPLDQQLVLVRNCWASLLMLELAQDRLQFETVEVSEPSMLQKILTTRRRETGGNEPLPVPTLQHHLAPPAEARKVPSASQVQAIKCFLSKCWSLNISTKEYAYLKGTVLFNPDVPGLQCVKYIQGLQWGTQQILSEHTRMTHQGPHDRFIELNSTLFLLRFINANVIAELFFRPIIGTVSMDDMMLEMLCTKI
ssDAF-12 act = activates DAF-12 receptor from parasite S. stercoralis. HEK293 ssDAF-12/GRIP1 lit1-tk-luc reporter, luminescence; % of 3 µM dafachronic acid response. activation, % at 6.8 µM. 1% of 370,000 active. AID 652126;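 active = activation above the mean over all tested compounds plus 3 SD, cut at about 0.9% in these data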
hgDAF12 agonist = hgDAF-12 agonism, primary luciferase screen; HEK293 GAL4-hgDAF12 UAS-luciferase reporter, agonist luminescence; normalized to butyrate control; activation, % at 6.8 µM; 1.8% of 370,000 active; AID 687014;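 active = activation above a cutoff set at the mean of all screened compounds plus 3 SD, cut at about 10% in these data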
DAX1 inh-2 = DAX1 (NR0B1) inhibition, primary screen; HEK293T StAR-luciferase reporter, SF-1/DAX-1 repression relief; inhibition, % at 6.8 µM; 1.1% of 370,000 active; AID 652010;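 active = inhibition above the mean over all tested compounds plus 3 SD, cut at about 3.6% in these data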;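 also: higher inhibition means more luminescence from relief of DAX-1 repression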
hcDAF12 agonist = activators of H. contortus DAF-12 nuclear receptor; HEK293 hcDAF-12 lit1-tk-luc reporter, luminescence; 0% DMSO, 100% Δ7-dafachronic acid; activation, % at 6.8 µM; 1.4% of 370,000 active; AID 652067;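 active = activation above the mean of all tested compounds plus 3 SD, cut at about 5.5% in these data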
A number is an active result.

For Cc1ccc(C2NNC(=O)C2NC(=O)c2ccccc2)cc1 (stereo not drawn) the results were DAX1 inh-1 4.5, ssDAF-12 act inactive, hgDAF12 agonist inactive, DAX1 inh-2 inactive and hcDAF12 agonist inactive.
For Cc1c(NC(=O)COC(=O)c2ccc[nH]c2=O)c(=O)n(-c2ccccc2)n1C the results were DAX1 inh-1 5.3, ssDAF-12 act inactive, hgDAF12 agonist inactive, DAX1 inh-2 inactive and hcDAF12 agonist inactive.
For Cc1cc(NS(=O)(=O)c2ccc(NC(=O)/C=C/c3ccc(Br)cc3)cc2)no1 the results were DAX1 inh-1 inactive, ssDAF-12 act inactive, hgDAF12 agonist inactive, DAX1 inh-2 4.5 and hcDAF12 agonist inactive.
CCOC(=O)CN1C(=O)/C(=C/c2ccccc2Br)Oc2ccccc21 was read as DAX1 inh-1 inactive, ssDAF-12 act inactive, hgDAF12 agonist inactive, DAX1 inh-2 inactive and hcDAF12 agonist 5.6.
For Cc1cc(C(=O)NC2CCCCCC2)c2ccccc2n1 the results were DAX1 inh-1 inactive, ssDAF-12 act inactive, hgDAF12 agonist inactive, DAX1 inh-2 inactive and hcDAF12 agonist inactive.
`Cc1cccc(-c2nnc(SCC(=O)Nc3ccc(-c4nc5ccc(C)cc5s4)cc3)n2Cc2ccco2)c1` gave ssDAF-12 act inactive, hgDAF12 agonist inactive, DAX1 inh-2 inactive and hcDAF12 agonist inactive.
CCN1CCN(Cc2ccc(OCc3ccccc3)cc2)CC1 was read as DAX1 inh-1 inactive, ssDAF-12 act inactive, hgDAF12 agonist 13, DAX1 inh-2 inactive and hcDAF12 agonist inactive.
`COc1ccccc1C(=O)NC(=O)COC(=O)CNC(=O)c1ccccc1F` gave DAX1 inh-1 inactive, ssDAF-12 act inactive, hgDAF12 agonist inactive, DAX1 inh-2 inactive and hcDAF12 agonist inactive.
For COC(=O)C[C@@H]1CC[C@@H]2[C@@H](COc3ccc(NC(=O)Nc4ccccc4)cc3C(=O)N2C)O1 the results were ssDAF-12 act inactive, hgDAF12 agonist inactive, DAX1 inh-2 inactive and hcDAF12 agonist inactive.
For Cc1ccc(C(=O)NCCC2=CCCCC2)cc1S(=O)(=O)N1CCCCC1 the results were DAX1 inh-1 inactive, ssDAF-12 act inactive, hgDAF12 agonist inactive, DAX1 inh-2 inactive and hcDAF12 agonist inactive.
`O=C(NC1C(=O)NNC1c1ccccc1)c1ccc(F)cc1` (stereo not drawn) gave DAX1 inh-1 inactive, ssDAF-12 act inactive, hgDAF12 agonist inactive, DAX1 inh-2 inactive and hcDAF12 agonist inactive.
`O=C(CCCCC(=O)Nc1ccccc1Cl)Nc1ccccc1Cl` gave DAX1 inh-1 inactive, ssDAF-12 act inactive, hgDAF12 agonist inactive, DAX1 inh-2 inactive and hcDAF12 agonist inactive.
For c1coc(-c2nnc(-c3ccc4c(c3)OCO4)o2)c1 the results were ssDAF-12 act inactive, hgDAF12 agonist 13, DAX1 inh-2 3.7 and hcDAF12 agonist inactive.
Screening Cc1cccc(NC(=O)C2C3CCCCC32)c1 (stereo not drawn) returned DAX1 inh-1 5.5, ssDAF-12 act inactive, hgDAF12 agonist inactive, DAX1 inh-2 inactive and hcDAF12 agonist inactive.
`CCCN(CC(=O)Nc1ccc(NC(C)=O)cc1)CC(=O)Nc1ccc(F)c(F)c1F` gave DAX1 inh-1 4.6, ssDAF-12 act inactive, hgDAF12 agonist inactive, DAX1 inh-2 inactive and hcDAF12 agonist inactive.
Screening COc1ccc(C(=O)N2CCN(CCNC(=O)C(=O)Nc3ccc(F)cc3)CC2)cc1 returned DAX1 inh-1 inactive, ssDAF-12 act inactive, hgDAF12 agonist inactive, DAX1 inh-2 inactive and hcDAF12 agonist inactive.
Screening N#Cc1ccc(-c2nc3ccc(Cl)cn3c2Cc2ccsc2)cc1 returned ssDAF-12 act inactive, hgDAF12 agonist inactive, DAX1 inh-2 inactive and hcDAF12 agonist inactive.
`COc1cccc(CNC(=O)CN(C)S(=O)(=O)c2ccc(Br)s2)c1` gave DAX1 inh-1 10.4, ssDAF-12 act inactive, hgDAF12 agonist inactive, DAX1 inh-2 inactive and hcDAF12 agonist inactive.
`NS(=O)(=O)c1ccc(Nc2nc3ccccc3nc2NS(=O)(=O)c2cccc([N+](=O)[O-])c2)cc1` gave DAX1 inh-1 5.0, ssDAF-12 act inactive, hgDAF12 agonist inactive, DAX1 inh-2 inactive and hcDAF12 agonist inactive.
`Brc1ccc(-c2nnc(-c3ccc4c(c3)OCO4)o2)o1` gave DAX1 inh-1 inactive, ssDAF-12 act inactive, hgDAF12 agonist inactive, DAX1 inh-2 inactive and hcDAF12 agonist inactive.
Cc1cccc(-c2noc(-c3ccno3)n2)c1 was read as DAX1 inh-1 4.9, ssDAF-12 act inactive, hgDAF12 agonist inactive, DAX1 inh-2 inactive and hcDAF12 agonist inactive.
For COc1ccccc1NC(=S)N1CCC(C(=O)c2ccc(F)cc2)CC1 the results were DAX1 inh-1 5.6, ssDAF-12 act inactive, hgDAF12 agonist inactive, DAX1 inh-2 inactive and hcDAF12 agonist inactive.
For O=C(/C=C/C=C/c1ccc2c(c1)OCO2)N1CCCCC1 the results were DAX1 inh-1 5.3, ssDAF-12 act inactive, hgDAF12 agonist inactive, DAX1 inh-2 inactive and hcDAF12 agonist inactive.
`CC(=O)N(C)c1ccc(NS(=O)(=O)c2cccc3nsnc23)cc1` gave DAX1 inh-1 inactive, ssDAF-12 act inactive, hgDAF12 agonist inactive, DAX1 inh-2 inactive and hcDAF12 agonist inactive.
Screening c1ccc(Nc2c(-c3ccco3)nc3ccccn23)cc1 returned DAX1 inh-1 inactive, ssDAF-12 act inactive, hgDAF12 agonist inactive, DAX1 inh-2 inactive and hcDAF12 agonist 6.0.
Screening CCN(Cc1ccncc1)C(=O)C(CO)c1ccccc1 (stereo not drawn) returned DAX1 inh-1 inactive, ssDAF-12 act inactive, hgDAF12 agonist 11.5, DAX1 inh-2 inactive and hcDAF12 agonist inactive.
O=C(c1ccccc1)c1cnc(-c2ccc(Cl)cc2)s1 was read as DAX1 inh-1 5.0, ssDAF-12 act inactive, hgDAF12 agonist 12, DAX1 inh-2 inactive and hcDAF12 agonist inactive.
CC(NC(=O)C12CC3CC(CC(C3)C1)C2)C(=O)NN=Cc1ccc([N+](=O)[O-])o1 (stereo not drawn) was read as DAX1 inh-1 inactive, ssDAF-12 act 1.6, hgDAF12 agonist inactive, DAX1 inh-2 inactive and hcDAF12 agonist inactive.
`CC1(C)CC(=O)C(c2c[nH]c3ccccc23)C(=O)C1` gave DAX1 inh-1 inactive, ssDAF-12 act inactive, hgDAF12 agonist inactive, DAX1 inh-2 inactive and hcDAF12 agonist inactive.
Screening O=C(Nc1cnc2ccccc2c1)c1cccc(-n2cnnn2)c1 returned DAX1 inh-1 inactive, ssDAF-12 act inactive, hgDAF12 agonist inactive, DAX1 inh-2 inactive and hcDAF12 agonist 6.3.
For O=C(Nc1cccc(Cl)c1)OCCOc1ccccc1 the results were DAX1 inh-1 6.0, ssDAF-12 act inactive, hgDAF12 agonist inactive, DAX1 inh-2 inactive and hcDAF12 agonist inactive.
Screening Cc1nc(CSc2nnc(C)s2)cs1 returned DAX1 inh-1 4.7, ssDAF-12 act inactive, hgDAF12 agonist inactive, DAX1 inh-2 inactive and hcDAF12 agonist inactive.
`O=C(NCc1ccc(F)cc1)c1ccncc1` gave DAX1 inh-1 4.4, ssDAF-12 act inactive, hgDAF12 agonist inactive, DAX1 inh-2 inactive and hcDAF12 agonist inactive.
O=C(Nc1cc2c(cc1Br)OCCCO2)c1ccccc1 was read as DAX1 inh-1 inactive, ssDAF-12 act inactive, hgDAF12 agonist 11, DAX1 inh-2 inactive and hcDAF12 agonist inactive.
For O=C(/C=C/c1ccco1)N(Cc1ccccc1F)C1CCS(=O)(=O)C1 (stereo not drawn) the results were DAX1 inh-1 inactive, ssDAF-12 act inactive, hgDAF12 agonist inactive, DAX1 inh-2 inactive and hcDAF12 agonist inactive.
For Nc1c(C(=O)Nc2ccc3c(c2)OCCO3)nnn1Cc1ccc(F)cc1 the results were DAX1 inh-1 inactive, ssDAF-12 act inactive, hgDAF12 agonist inactive, DAX1 inh-2 4.2 and hcDAF12 agonist inactive.
